Among all 5,700 compounds or so, about 85 (1%) were called active. No stated cut-off is given here; in the data, active means p53-positive nuclei above about 36% (passing the limit was not always enough); inactive means the rest. Shown is part of a subset that was picked to be rich in actives.
How the values were obtained:
[1] = nuclear p53 accumulation, HPV+ cells – imaging, p53-positive nuclei imaging, 24 h, 48 h (AID 1508601); details: 24/48 h
[2] = target: Cellular tumor antigen p53 (Homo sapiens) (UniProt P04637); experiment: as above; details: 24/48 h, stronger effect = higher value
Sequence of Cellular tumor antigen p53 (Homo sapiens) (P04637 whole entry, looked up): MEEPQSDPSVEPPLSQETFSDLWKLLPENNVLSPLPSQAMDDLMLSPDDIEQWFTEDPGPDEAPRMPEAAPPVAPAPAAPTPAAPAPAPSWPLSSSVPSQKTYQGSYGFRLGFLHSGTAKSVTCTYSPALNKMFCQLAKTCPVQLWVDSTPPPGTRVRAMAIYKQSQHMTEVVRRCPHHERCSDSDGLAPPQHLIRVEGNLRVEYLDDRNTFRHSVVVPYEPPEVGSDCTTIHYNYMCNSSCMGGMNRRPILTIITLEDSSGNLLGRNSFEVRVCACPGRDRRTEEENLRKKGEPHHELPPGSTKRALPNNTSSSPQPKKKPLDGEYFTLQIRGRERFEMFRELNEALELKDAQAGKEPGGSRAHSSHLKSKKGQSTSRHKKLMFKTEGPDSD

[3] = measured here: cell number at 24 h, Library stock concentration: 3.33 mM
[4] = measured here: cell number at 24 h, Library stock concentration: 10 mM
[5] = measured here: cell number at 48 h, Library stock concentration: 3.33 mM
[6] = measured here: cell number at 48 h, Library stock concentration: 10 mM
[7] = Library stock concentration: 3.33 mM
[8] = Library stock concentration: 10 mM
[9] = measured here: p53 positive nuclei at 24 h, Library stock concentration: 3.33 mM
[10] = measured here: p53 positive nuclei at 24 h, Library stock concentration: 10 mM
[11] = measured here: cell number at 24 h, concentration not given here
[12] = measured here: cell number at 48 h, concentration not given here
[13] = measured here: p53 positive nuclei at 24 h, concentration not given here

OC(c1cc(C(F)(F)F)nc2c(C(F)(F)F)cccc12)[C@H]1CCCCN1 (some centres not stated)
nuclei count, normalised ([1]; measured here: cell number at 24 h, Library stock concentration: 500 nM): 110%
nuclei count, normalised ([1]; measured here: cell number at 24 h, Library stock concentration: 1.5 uM): 109%
nuclei count, normalised ([1]; measured here: cell number at 24 h, Library stock concentration: 4.6 uM): 109%
nuclei count, normalised ([1]; measured here: cell number at 24 h, Library stock concentration: 13.7 uM): 101%
nuclei count, normalised ([1]; measured here: cell number at 24 h, Library stock concentration: 41 uM): 117%
nuclei count, normalised ([1]; measured here: cell number at 24 h, Library stock concentration: 123 uM): 109%
nuclei count, normalised ([1]; measured here: cell number at 24 h, Library stock concentration: 370 uM): 109%
nuclei count, normalised ([1]; measured here: cell number at 24 h, Library stock concentration: 1.111 mM): 110%
nuclei count, normalised [1, 3]: 95.3%
nuclei count, normalised ([1]; measured here: cell number at 24 h, Library stock concentration: 3.333 mM): 112%
nuclei count, normalised [1, 4]: 86.2%
nuclei count, normalised ([1]; measured here: cell number at 48 h, Library stock concentration: 500 nM): 105%
nuclei count, normalised ([1]; measured here: cell number at 48 h, Library stock concentration: 1.5 uM): 105%
nuclei count, normalised ([1]; measured here: cell number at 48 h, Library stock concentration: 4.6 uM): 112%
nuclei count, normalised ([1]; measured here: cell number at 48 h, Library stock concentration: 13.7 uM): 103%
nuclei count, normalised ([1]; measured here: cell number at 48 h, Library stock concentration: 41 uM): 120%
nuclei count, normalised ([1]; measured here: cell number at 48 h, Library stock concentration: 123 uM): 113%
nuclei count, normalised ([1]; measured here: cell number at 48 h, Library stock concentration: 370 uM): 110%
nuclei count, normalised ([1]; measured here: cell number at 48 h, Library stock concentration: 1.111 mM): 113%
nuclei count, normalised [1, 5]: 94.9%
nuclei count, normalised ([1]; measured here: cell number at 48 h, Library stock concentration: 3.333 mM): 116%
nuclei count, normalised [1, 6]: 99.6%
p53-positive nuclei, normalised ([2]; Library stock concentration: 500 nM): -0.00517% (inactive)
p53-positive nuclei, normalised ([2]; Library stock concentration: 1.5 uM): -0.125% (inactive)
p53-positive nuclei, normalised ([2]; Library stock concentration: 4.6 uM): 0.0484% (inactive)
p53-positive nuclei, normalised ([2]; Library stock concentration: 13.7 uM): -0.00344% (inactive)
p53-positive nuclei, normalised ([2]; Library stock concentration: 41 uM): -0.185% (inactive)
p53-positive nuclei, normalised ([2]; Library stock concentration: 123 uM): -0.102% (inactive)
p53-positive nuclei, normalised ([2]; Library stock concentration: 370 uM): -0.0936% (inactive)
p53-positive nuclei, normalised ([2]; Library stock concentration: 1.111 mM): -0.065% (inactive)
p53-positive nuclei, normalised [2, 7]: 4.69% (inactive)
p53-positive nuclei, normalised ([2]; Library stock concentration: 3.333 mM): -0.144% (inactive)
p53-positive nuclei, normalised [2, 8]: 1.04% (inactive)
p53-positive nuclei, normalised ([2]; measured here: p53 positive nuclei at 24 h, Library stock concentration: 500 nM): 0.0755%
p53-positive nuclei, normalised ([2]; measured here: p53 positive nuclei at 24 h, Library stock concentration: 1.5 uM): -0.239%
p53-positive nuclei, normalised ([2]; measured here: p53 positive nuclei at 24 h, Library stock concentration: 4.6 uM): -0.0294%
p53-positive nuclei, normalised ([2]; measured here: p53 positive nuclei at 24 h, Library stock concentration: 13.7 uM): -0.185%
p53-positive nuclei, normalised ([2]; measured here: p53 positive nuclei at 24 h, Library stock concentration: 41 uM): -0.239%
p53-positive nuclei, normalised ([2]; measured here: p53 positive nuclei at 24 h, Library stock concentration: 123 uM): -0.134%
p53-positive nuclei, normalised ([2]; measured here: p53 positive nuclei at 24 h, Library stock concentration: 370 uM): -0.187%
p53-positive nuclei, normalised ([2]; measured here: p53 positive nuclei at 24 h, Library stock concentration: 1.111 mM): -0.0384%
p53-positive nuclei, normalised [2, 9]: 2.85%
p53-positive nuclei, normalised ([2]; measured here: p53 positive nuclei at 24 h, Library stock concentration: 3.333 mM): -0.036%
p53-positive nuclei, normalised [2, 10]: 1.37%

COC(=O)C1C(O)CC[C@H]2CN3CCc4c([nH]c5ccccc45)[C@@H]3C[C@H]12 (some centres not stated)
nuclei count, normalised [1, 3]: 104%
nuclei count, normalised [1, 5]: 106%
p53-positive nuclei, normalised [2, 7]: -0.11% (inactive)
p53-positive nuclei, normalised [2, 9]: -0.356%

CCCCCCCCCCCCCCP(=O)(O)O
nuclei count, normalised [1, 11]: 105%
nuclei count, normalised [1, 12]: 107%
p53-positive nuclei, normalised ([2]; concentration not given here): -0.0194% (inactive)
p53-positive nuclei, normalised [2, 13]: -0.0488%

COc1ccc(N(C(=O)Nc2c(C)cccc2C)c2cc(Nc3ccc(N4CCN(C)CC4)cc3OC)ncn2)c(OC)c1
nuclei count, normalised ([1]; measured here: cell number at 24 h, Library stock concentration: 80 uM): 104%
nuclei count, normalised ([1]; measured here: cell number at 24 h, Library stock concentration: 400 uM): 93.8%
nuclei count, normalised ([1]; measured here: cell number at 24 h, Library stock concentration: 2 mM): 82.3%
nuclei count, normalised [1, 4]: 66%
nuclei count, normalised ([1]; measured here: cell number at 48 h, Library stock concentration: 80 uM): 104%
nuclei count, normalised ([1]; measured here: cell number at 48 h, Library stock concentration: 400 uM): 90.4%
nuclei count, normalised ([1]; measured here: cell number at 48 h, Library stock concentration: 2 mM): 64.8%
nuclei count, normalised [1, 6]: 66.4%
p53-positive nuclei, normalised ([2]; Library stock concentration: 80 uM): -0.0182% (inactive)
p53-positive nuclei, normalised ([2]; Library stock concentration: 400 uM): -0.151% (inactive)
p53-positive nuclei, normalised ([2]; Library stock concentration: 2 mM): -0.0629% (inactive)
p53-positive nuclei, normalised [2, 8]: 0.104% (inactive)
p53-positive nuclei, normalised ([2]; measured here: p53 positive nuclei at 24 h, Library stock concentration: 80 uM): -0.103%
p53-positive nuclei, normalised ([2]; measured here: p53 positive nuclei at 24 h, Library stock concentration: 400 uM): -0.0385%
p53-positive nuclei, normalised ([2]; measured here: p53 positive nuclei at 24 h, Library stock concentration: 2 mM): -0.0916%
p53-positive nuclei, normalised [2, 10]: -0.0741%

COc1cc(C(=O)NCc2ccc(OCCN(C)C)cc2)cc(OC)c1OC
nuclei count, normalised [1, 11]: 106%
nuclei count, normalised [1, 12]: 102%
p53-positive nuclei, normalised ([2]; concentration not given here): -0.214% (inactive)
p53-positive nuclei, normalised [2, 13]: -0.0679%
